The list is not random: actives were taken first. Their share in the collection is about 7.3%.
HCMV antiviral: human cytomegalovirus inhibition; HFF cells, HCMV-luciferase reporter, 72 h; hits give low values; 410,000 compounds, 4.5% hits; activity change, negative = inhibition, % at 57.5 µM; in the data active means activity change below about -60%; inconclusive means no clear call, values can overlap the other calls; inactive means above about -39%
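After 16 h attachment at 37C, HFF cells received test compound and HCMV-luciferase (1 PFU/cell); reporter luminescence read 72 h later, data normalized against buffer-only and known inhibitor Salinomycin.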
VACV mCherry inh: vaccinia inhibition (mCherry reporter); Vaccinia virus mCherry reporter infection, fluorescence; Potency, µM (doses to about 36.5 µM), inactives show top-dose activity change, negative = inhibition, most hits filed as inhibitors; 310,000 compounds, 0.63% hits; AID 720579; calls by dose curve; tested in A549 cells; further: potency means the concentration at half of the fitted maximal effect; nearly all actives have a fitted effect of over 35% in size
VACV Venus inh: vaccinia inhibition (Venus reporter). Vaccinia virus Venus reporter expression, fluorescence. Potency, µM (top dose mostly 36.5 µM), for inactives: top-dose activity change, negative = inhibition, hits mostly inhibitors. 330,000 compounds, 0.46% hits. AID 720580; calls by dose curve; tested in A549 cells; further: potency means the concentration at half of the fitted maximal effect; nearly all actives have a fitted effect of over 30% in size
FMDV inh: antivirals against foot and mouth disease virus; FMDV antiviral cell-based qHTS; Potency, µM (series often up to 57.9 µM), without a hit: at the highest dose activity change, negative = inhibition, most hits filed as inhibitors; 410,000 compounds, 1.2% hits; calls by dose curve; tested in HEK293T cells; further: read-out not given here; potency means the concentration at half of the fitted maximal effect; nearly all actives have a fitted effect of over 45% in size
HCV inh: inhibitors of hepatitis C virus infection. AID 651820. Huh7.5.1 HCVcc-Cre infection, luciferase reporter, 44 h. Potency, µM (titrated, usually from 41.8 µM), for inactives: at the highest dose activity change, negative = inhibition, actives largely listed as inhibitors. 340,000 compounds, 3.4% hits; active means well fitted inhibition curve with a large enough effect; inconclusive means small, poorly fitted or top-dose-only effect, or another doubt; inactive means no such curve, though single readings can be large or run the other way; further: potency means the concentration at half of the fitted maximal effect
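Infectious HCV cell culture screen: compound-treated cells (1,000/well, pre-plated 4 h) are infected with HCVcc-Cre at roughly 0.5 moi and grown 44 h. Infection is quantified by luciferase signal after 15 min substrate incubation at room temperature.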
The depositor's hits bear a star; i = inactive; u = inconclusive; x = no result shown; + = active, no number; ! = not confirmed by another sample. On the % scale 0 is the no-effect control and ±100 the full control effect.

SMILES	HCMV antiviral	VACV mCherry inh	VACV Venus inh	FMDV inh	HCV inh
Cn1c(=O)c2c(ncn2CCOc2cccc(Br)c2)n(C)c1=O	-71*	x	x	u	u
Cc1cc(Cl)nc2ccc(Cc3ccc4nc(Cl)cc(C)c4c3)cc12	37	i	-24%	u	10µM*
CCC(NC(=O)c1ccc2nc(Cc3ccc(OC)cc3)oc2c1)c1ccncc1 (centres undefined)	+	x	x	20µM*	-7%
CC1(C)CCC[C@]2(C)[C@H]3Cc4cc(O)ccc4O[C@]3(C)CC[C@@H]12	-88*	u	u	0%	u
COc1ccc2nc(C)cc(N/N=C/c3ccc(F)cc3)c2c1	-18	u	10µM*	-9%	u
COc1cc(NC(=O)c2cccc3c(-c4cnn(C)c4)coc23)cc(OC)c1OC	-4	-16%	u	u	x
N#Cc1ccc(CSc2nnc(-c3ccccn3)n2-c2ccccc2)cc1	0	x	-25%	-10%	-1%
COc1ccc(N2CCN(C(=O)COc3ccc4ccccc4c3)CC2)cc1	-7	x	-7%	-18%	-9%
CC[N+]1(CC(=O)c2ccc(OC)cc2)CCCCC1	x	-19%	-13%	x	x
CCS(=O)(=O)c1c([N+](=O)[O-])ncn1C	27	x	x	u	u
O=C(NC1CCCCC1)C(c1cccs1)N(CCCN1CCOCC1)C(=O)c1ccc(-c2ccccc2)[nH]1 (centres undefined)	-5	-23%	-20%	-14%	u

Screens from PubChem BioAssay.
